# Values without a mark were called inactive. The rule behind the calls is not given here.
# Target: Integrin alpha-4 (Homo sapiens) (UniProt P13612)
# Assay: enhancers of LDV-FITC binding to VLA-4, dose response, cell-based, flow cytometry (AID 703)
# Conditions: Jurkat cells, stronger effect = higher value
# Integrin alpha-4 (Homo sapiens), sequence (P13612 whole entry, looked up): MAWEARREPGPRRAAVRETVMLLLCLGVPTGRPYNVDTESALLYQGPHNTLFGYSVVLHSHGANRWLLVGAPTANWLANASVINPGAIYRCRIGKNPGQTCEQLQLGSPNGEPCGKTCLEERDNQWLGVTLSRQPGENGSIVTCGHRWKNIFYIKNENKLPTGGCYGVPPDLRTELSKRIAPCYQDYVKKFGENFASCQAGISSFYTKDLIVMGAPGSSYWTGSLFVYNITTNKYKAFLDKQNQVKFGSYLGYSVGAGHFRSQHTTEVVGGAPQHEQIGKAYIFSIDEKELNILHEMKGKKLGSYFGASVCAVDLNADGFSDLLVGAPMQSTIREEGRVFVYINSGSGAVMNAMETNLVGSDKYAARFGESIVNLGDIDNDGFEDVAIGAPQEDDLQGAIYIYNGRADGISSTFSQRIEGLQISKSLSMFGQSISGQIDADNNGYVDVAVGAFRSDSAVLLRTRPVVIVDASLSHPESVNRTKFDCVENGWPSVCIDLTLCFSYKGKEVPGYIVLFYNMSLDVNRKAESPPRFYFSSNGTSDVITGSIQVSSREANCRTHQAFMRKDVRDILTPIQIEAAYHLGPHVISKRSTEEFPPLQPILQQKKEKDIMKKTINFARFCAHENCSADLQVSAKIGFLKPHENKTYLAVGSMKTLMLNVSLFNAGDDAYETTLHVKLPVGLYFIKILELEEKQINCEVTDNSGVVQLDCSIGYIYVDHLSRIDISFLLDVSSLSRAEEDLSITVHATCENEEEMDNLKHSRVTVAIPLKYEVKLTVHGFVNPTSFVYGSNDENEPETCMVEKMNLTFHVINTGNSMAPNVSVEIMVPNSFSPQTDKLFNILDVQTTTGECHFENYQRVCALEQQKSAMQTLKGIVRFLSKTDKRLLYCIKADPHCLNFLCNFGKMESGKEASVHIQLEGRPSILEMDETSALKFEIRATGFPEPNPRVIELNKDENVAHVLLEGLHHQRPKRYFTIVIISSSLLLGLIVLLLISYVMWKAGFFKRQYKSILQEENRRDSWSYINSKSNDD
smiles,measurement,value
O=c1c2ccccc2[se]n1-c1ccccc1,activation at 0 C,0

# From PubChem BioAssay AID703 (NMMLSC, 2007)
